In PubChem BioAssay (EPA / NIEHS) one finds outcome and AC50 data, which are given here for four compounds.

Read-out in assay [1]: Intercellular Adhesion Molecule 1 (ICAM1), ICAM1 (gene 3383)
The experiment in a line: BSK_3C_ICAM1: BioMAP Diversity Plus: 3C Assay for Intercellular Adhesion Molecule 1 (ICAM1) Biomarker Activity (AID 2283003). To be noted: primary human endothelial cells (HUVEC); actives raise or lower the signal. In short, it runs like this: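 Using DMSO as baseline, bidirectional curve fitting was applied to ICAM-1 ELISA signals from HUVEC in the 3C system, measured 24 h after compound addition.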

Assay [2] in a line: BSK_3C_Proliferation: Cell Proliferation Assessment in the BioMAP Diversity Plus: 3C Assay (AID 2283006).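 As to AC50: potency may reflect either rise or fall in cell number versus DMSO.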 The following applies: primary human endothelial cells (HUVEC). In short, it runs like this: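 Measured here: sulforhodamine B (0.1%) staining of TCA-fixed sub-confluent umbilical vein endothelial cultures 48 h post-dosing, absorbance 560 nm. DMSO served as negative control and baseline; both signal gain and loss were modelled.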

For assay [3], the target named is Peroxisome proliferator-activated receptor gamma (Homo sapiens) (UniProt P37231). The experiment in a line: ATG_PPARg_TRANS: Attagene TRANS-FACTORIAL HepG2 Assay for human Peroxisome Proliferator-activated Receptor-gamma (PPARg) (AID 2283007; active = hit-call score of the fitted dose curve at least 0.9, where 1 is the maximum). In short, it runs like this: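 After 24 h of chemical exposure, transfected HepG2 cells carrying PPARγ-Gal4 chimera reporter constructs are lysed for RNA. Reporter transcripts are measured by RT-PCR and capillary electrophoresis with fluorescent labelling, and gain of signal is fitted versus DMSO.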

Assay [4] addresses Nuclear receptor subfamily 1 group I member 2 (Homo sapiens) (UniProt O75469). The experiment in a line: ATG_PXR_TRANS: Attagene TRANS-FACTORIAL HepG2 Assay for human Pregnane X Receptor (PXR) (AID 2283008; active = hit-call score of the fitted dose curve at least 0.9, where 1 is the maximum). In short, it runs like this: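 Transactivation by exogenous PXR–GAL4 fusion measured as reporter transcript induction after 24 h compound treatment of transfected human HepG2 cells. Read-out via RT-PCR and capillary electrophoresis of labelled fragments, fitted upward relative to DMSO.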

Read-out in assay [5]: E-selectin (Homo sapiens) (UniProt P16581)
Nature of the assay: BSK_3C_Eselectin: BioMAP Diversity Plus: 3C Assay for Eselectin Biomarker Activity (AID 2283015).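 As to outcome: cell surface E-selectin protein quantified by ELISA 24 h after dosing.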 To be noted: primary human endothelial cells (HUVEC); actives raise or lower the signal. In short, it runs like this:
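ELISA read-out of E-selectin on endothelial monolayers after 24 h chemical treatment. Human umbilical vein primary cells served as the system, with DMSO defining baseline activity for bidirectional fitting.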

Read-out in assay [6]: Interleukin-1 alpha (IL1a), IL1A (gene 3552)
The experiment in a line: BSK_BE3C_IL1a: BioMAP Diversity Plus: BE3C Assay for Interleukin-1 alpha (IL1a) Biomarker Activity (AID 2283016). To be noted: primary human bronchial epithelial cells; actives raise or lower the signal. In short, it runs like this:
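Measured in human lung primary bronchial epithelial cells: IL-1a by ELISA at 24 h after dosing, with bidirectional fitting against DMSO.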

Read-out in assay [7]: Monocyte Chemoattractant Protein-1 (MCP1), CCL2 (gene 6347)
The experiment in a line: BSK_3C_MCP1: BioMAP Diversity Plus: 3C Assay for Monocyte Chemoattractant Protein-1 (MCP1) Biomarker Activity (AID 2283017). To be noted: primary human endothelial cells (HUVEC); actives raise or lower the signal. In short, it runs like this:
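ELISA read-out of MCP-1 from human umbilical vein endothelial cell cultures harvested 24 h post-dosing. Gain or loss of signal was fitted relative to DMSO.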

Read-out in assay [8]: Monocyte Chemoattractant Protein-1 (MCP1), CCL2 (gene 6347)
Nature of the assay: BSK_4H_MCP1: BioMAP Diversity Plus: 4H Assay for Monocyte Chemoattractant Protein-1 (MCP1) Biomarker Activity (AID 2283018). To be noted: primary human endothelial cells (HUVEC); actives raise or lower the signal. In short, it runs like this:
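Primary human umbilical vein endothelium is exposed to chemical for 24 h before MCP-1 is assayed by ELISA. Concentration-response fitted bidirectionally relative to DMSO.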

Read-out in assay [9]: Human Leukocyte Antigen - DR isotype (HLADR), HLA-DRA (gene 3122)
Nature of the assay: BSK_3C_HLADR: BioMAP Diversity Plus: 3C Assay for Human Leukocyte Antigen - DR isotype (HLADR) Biomarker Activity (AID 2283019).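 As to outcome: ELISA of cell-surface HLA-DR on HUVEC 24 h after dosing.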 The following applies: primary human endothelial cells (HUVEC); actives raise or lower the signal. In short, it runs like this:
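ELISA readout of surface HLA-DR on human umbilical vein endothelium, taken 24 h after chemical treatment. Gain- and loss-of-signal were both fitted relative to DMSO.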

Read-out in assay [10]: Interleukin-8 (IL8), CXCL8 (gene 3576)
Nature of the assay: BSK_3C_IL8: BioMAP Diversity Plus: 3C Assay for Interleukin-8 (IL8) Biomarker Activity (AID 2283020). The following applies: primary human endothelial cells (HUVEC); actives raise or lower the signal. In short, it runs like this:
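Using DMSO-treated wells as the baseline, bidirectional curve fitting was applied to ELISA-measured IL-8 from human umbilical vein endothelial cultures sampled 24 h after compound addition.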

The target in assay [11] is human Vitamin D Receptor (VDR), VDR (gene 7421) (UniProt P11473). The experiment in a line: ATG_VDR_TRANS: Attagene TRANS-FACTORIAL HepG2 Assay for human Vitamin D Receptor (VDR) (AID 2283022; active = hit-call score of the fitted dose curve at least 0.9, where 1 is the maximum). In short, it runs like this:
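Steps: transfect HepG2 with GAL4-UAS-driven reporter constructs; dose compounds 24 h; isolate RNA, reverse-transcribe, PCR-amplify with 6-FAM-labelled primer extension and HpaI digestion; quantify fragments by capillary electrophoresis relative to DMSO.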

The target of assay [12] is human Retinoic Acid Receptor beta (RARb), RARB (gene 5915) (UniProt P10826). Nature of the assay: ATG_RARb_TRANS: Attagene TRANS-FACTORIAL HepG2 Assay for human Retinoic Acid Receptor beta (AID 2283004; active = hit-call score of the fitted dose curve at least 0.9, where 1 is the maximum). In short, it runs like this: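 Transient transfection of HepG2 with multiple reporter units → chemical dosing, 24 h → total RNA isolation → RT with oligo(dT) → reporter-specific PCR, 6-FAM primer extension, HpaI digest → capillary electrophoresis. Positive direction vs DMSO control.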

The target of assay [13] is Retinoic acid receptor alpha (Homo sapiens) (UniProt P10276). The experiment in a line: ATG_RARa_TRANS: Attagene TRANS-FACTORIAL HepG2 Assay for human Retinoic Acid Receptor alpha (RARa) (AID 2283005; active = hit-call score of the fitted dose curve at least 0.9, where 1 is the maximum). In short, it runs like this: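 HepG2 transiently transfected with multiplex GAL4-UAS reporter units including a human RARa–GAL4 chimera; 24 h compound exposure. Reporter mRNA quantified by RT-PCR, 6-FAM labeling and capillary electrophoresis; gain of signal versus DMSO.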

Assay [14] has as its target Retinoic acid receptor RXR-alpha (Homo sapiens) (UniProt P19793). The experiment in a line: ATG_RXRa_TRANS: Attagene TRANS-FACTORIAL HepG2 Assay for human Retinoid X Receptor alpha (RXRa) (AID 2283012; active = hit-call score of the fitted dose curve at least 0.9, where 1 is the maximum). In short, it runs like this:
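Chimeric NR-GAL4 trans-activation in HepG2, 24 h treatment; reporter transcripts quantified by fluorescence on capillary electrophoresis, analysed for upward change from DMSO.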

For assay [15], the target named is human Thyroid Receptor alpha (THRa1), THRA (gene 7067) (UniProt P10827). Nature of the assay: ATG_THRa1_TRANS: Attagene TRANS-FACTORIAL HepG2 Assay for human Thyroid Receptor alpha (THRa1) (AID 2283014; active = hit-call score of the fitted dose curve at least 0.9, where 1 is the maximum). In short, it runs like this:
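Reporter transcript induction, read by capillary electrophoresis of 6-FAM-labelled RT-PCR products, reflects activity of a transfected THRa1-Gal4 fusion in HepG2 liver cells. Cells were dosed for 24 h; activity was fitted in the positive direction against DMSO.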

Read-out in assay [16]: Monokine induced gamma interferon (MIG), CXCL9 (gene 4283)
The experiment in a line: BSK_3C_MIG: BioMAP Diversity Plus: 3C Assay for Monokine induced gamma interferon (MIG) Biomarker Activity (AID 2283021).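 As to AC50: MIG protein level measured by immunoassay in the treated endothelial cultures.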 To be noted: primary human endothelial cells (HUVEC); actives raise or lower the signal. In short, it runs like this: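 ELISA-measured MIG in dosed HUVEC 3C cultures at 24 h, analysed by bidirectional fitting with DMSO defining baseline activity.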

SMILES strings stand for the structures. Results filed as inconclusive are left out. Activity calls are given as the source filed them. The calls were made as follows, unless noted: active = hit-call score of the fitted dose curve at least 0.9, where 1 is the maximum; inactive = score below 0.9.

Chain of Nuclear receptor subfamily 1 group I member 2 (Homo sapiens) (O75469 whole entry, looked up, the tested form may be a part): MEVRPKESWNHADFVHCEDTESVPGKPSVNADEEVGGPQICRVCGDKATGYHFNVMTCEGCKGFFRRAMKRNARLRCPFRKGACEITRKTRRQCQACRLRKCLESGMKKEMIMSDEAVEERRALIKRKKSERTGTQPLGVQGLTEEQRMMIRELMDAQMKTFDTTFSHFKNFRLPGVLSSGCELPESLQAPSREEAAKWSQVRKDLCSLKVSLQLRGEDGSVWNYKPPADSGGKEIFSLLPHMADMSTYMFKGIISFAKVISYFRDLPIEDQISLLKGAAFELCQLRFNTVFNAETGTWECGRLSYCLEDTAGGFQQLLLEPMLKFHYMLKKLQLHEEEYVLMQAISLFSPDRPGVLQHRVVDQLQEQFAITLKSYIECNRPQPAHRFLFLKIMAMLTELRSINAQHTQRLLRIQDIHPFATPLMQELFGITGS
Chain of Peroxisome proliferator-activated receptor gamma (Homo sapiens) (P37231 whole entry, looked up, the tested form may be a part): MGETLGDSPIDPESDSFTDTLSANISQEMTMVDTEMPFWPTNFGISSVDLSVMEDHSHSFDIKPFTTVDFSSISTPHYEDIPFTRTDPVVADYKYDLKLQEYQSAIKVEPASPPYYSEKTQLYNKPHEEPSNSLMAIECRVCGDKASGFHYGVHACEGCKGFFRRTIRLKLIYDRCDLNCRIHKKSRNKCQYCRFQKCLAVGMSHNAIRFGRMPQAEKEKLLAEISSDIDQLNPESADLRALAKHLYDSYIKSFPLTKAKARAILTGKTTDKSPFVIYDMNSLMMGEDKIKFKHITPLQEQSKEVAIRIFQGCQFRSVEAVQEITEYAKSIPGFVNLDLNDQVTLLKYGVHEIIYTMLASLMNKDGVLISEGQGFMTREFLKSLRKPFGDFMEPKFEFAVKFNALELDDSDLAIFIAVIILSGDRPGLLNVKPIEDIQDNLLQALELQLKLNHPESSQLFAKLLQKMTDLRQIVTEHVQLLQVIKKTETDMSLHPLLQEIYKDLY
Chain of E-selectin (Homo sapiens) (P16581 whole entry, looked up): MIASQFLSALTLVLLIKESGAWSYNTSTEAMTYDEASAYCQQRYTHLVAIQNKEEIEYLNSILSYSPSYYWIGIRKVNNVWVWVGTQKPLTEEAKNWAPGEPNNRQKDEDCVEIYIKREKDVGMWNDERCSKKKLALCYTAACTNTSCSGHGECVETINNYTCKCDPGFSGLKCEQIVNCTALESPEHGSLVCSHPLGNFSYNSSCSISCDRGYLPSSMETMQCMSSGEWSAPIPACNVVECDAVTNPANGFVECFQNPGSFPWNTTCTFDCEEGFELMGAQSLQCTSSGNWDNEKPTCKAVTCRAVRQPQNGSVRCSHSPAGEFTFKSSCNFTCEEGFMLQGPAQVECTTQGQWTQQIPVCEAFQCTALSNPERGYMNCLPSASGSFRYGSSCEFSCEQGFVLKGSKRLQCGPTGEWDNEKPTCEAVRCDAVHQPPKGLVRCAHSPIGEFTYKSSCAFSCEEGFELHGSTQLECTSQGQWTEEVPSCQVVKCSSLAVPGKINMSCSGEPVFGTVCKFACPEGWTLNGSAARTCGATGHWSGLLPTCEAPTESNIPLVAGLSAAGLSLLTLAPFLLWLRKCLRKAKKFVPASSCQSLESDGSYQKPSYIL
Chain of human Vitamin D Receptor (VDR), VDR (gene 7421) (P11473 whole entry, looked up, the tested form may be a part): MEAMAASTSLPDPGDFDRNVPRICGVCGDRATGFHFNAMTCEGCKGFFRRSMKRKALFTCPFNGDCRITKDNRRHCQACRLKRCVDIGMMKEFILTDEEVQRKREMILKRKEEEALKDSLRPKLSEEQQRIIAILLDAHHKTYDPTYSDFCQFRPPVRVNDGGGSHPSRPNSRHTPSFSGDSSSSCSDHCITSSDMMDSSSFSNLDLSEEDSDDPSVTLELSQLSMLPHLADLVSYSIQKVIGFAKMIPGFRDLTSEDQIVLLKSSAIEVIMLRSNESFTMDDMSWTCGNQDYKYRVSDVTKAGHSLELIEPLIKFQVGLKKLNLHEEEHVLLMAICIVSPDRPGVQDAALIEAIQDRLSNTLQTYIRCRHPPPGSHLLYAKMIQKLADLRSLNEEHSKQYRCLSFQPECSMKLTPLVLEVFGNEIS
Chain of Retinoic acid receptor alpha (Homo sapiens) (P10276 whole entry, looked up, the tested form may be a part): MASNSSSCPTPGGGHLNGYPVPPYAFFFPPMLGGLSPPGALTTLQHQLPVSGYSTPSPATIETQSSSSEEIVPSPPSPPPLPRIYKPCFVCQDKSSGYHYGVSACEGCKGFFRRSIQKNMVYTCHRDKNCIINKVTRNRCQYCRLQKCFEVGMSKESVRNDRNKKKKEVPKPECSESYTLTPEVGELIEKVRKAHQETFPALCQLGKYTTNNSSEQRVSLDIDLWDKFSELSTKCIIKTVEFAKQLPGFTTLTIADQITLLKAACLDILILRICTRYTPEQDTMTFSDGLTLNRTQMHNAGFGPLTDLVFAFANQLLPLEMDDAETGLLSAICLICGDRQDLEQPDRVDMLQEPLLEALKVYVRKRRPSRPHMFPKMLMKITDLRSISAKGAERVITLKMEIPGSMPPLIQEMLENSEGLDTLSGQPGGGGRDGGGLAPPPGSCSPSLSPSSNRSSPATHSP
Chain of Retinoic acid receptor RXR-alpha (Homo sapiens) (P19793 whole entry, looked up, the tested form may be a part): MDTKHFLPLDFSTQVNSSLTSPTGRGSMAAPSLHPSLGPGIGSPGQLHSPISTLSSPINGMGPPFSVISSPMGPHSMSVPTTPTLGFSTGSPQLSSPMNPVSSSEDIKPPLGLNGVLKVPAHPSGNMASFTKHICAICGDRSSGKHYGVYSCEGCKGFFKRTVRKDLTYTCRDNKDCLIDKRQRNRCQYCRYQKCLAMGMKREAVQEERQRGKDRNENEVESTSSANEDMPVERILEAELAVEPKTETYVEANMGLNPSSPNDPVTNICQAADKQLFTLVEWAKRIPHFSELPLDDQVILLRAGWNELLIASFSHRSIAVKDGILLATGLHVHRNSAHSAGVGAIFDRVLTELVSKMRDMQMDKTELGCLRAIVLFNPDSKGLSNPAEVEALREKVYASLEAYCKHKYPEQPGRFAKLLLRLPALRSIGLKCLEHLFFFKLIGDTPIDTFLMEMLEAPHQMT
Chain of human Thyroid Receptor alpha (THRa1), THRA (gene 7067) (P10827 whole entry, looked up, the tested form may be a part): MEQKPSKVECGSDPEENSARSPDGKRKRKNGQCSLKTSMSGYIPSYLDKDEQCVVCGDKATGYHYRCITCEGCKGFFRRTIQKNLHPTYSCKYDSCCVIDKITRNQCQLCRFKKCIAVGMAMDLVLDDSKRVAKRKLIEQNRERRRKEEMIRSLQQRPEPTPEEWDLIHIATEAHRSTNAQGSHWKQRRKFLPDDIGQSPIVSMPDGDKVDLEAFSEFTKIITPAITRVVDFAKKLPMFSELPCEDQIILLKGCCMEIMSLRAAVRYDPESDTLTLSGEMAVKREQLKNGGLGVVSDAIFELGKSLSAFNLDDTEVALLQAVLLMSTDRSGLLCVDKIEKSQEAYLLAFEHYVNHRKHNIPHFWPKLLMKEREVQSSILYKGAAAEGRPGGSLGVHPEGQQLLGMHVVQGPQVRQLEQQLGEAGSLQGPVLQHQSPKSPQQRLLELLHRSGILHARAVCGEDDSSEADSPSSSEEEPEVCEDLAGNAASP
Chain of human Retinoic Acid Receptor beta (RARb), RARB (gene 5915) (P10826 whole entry, looked up): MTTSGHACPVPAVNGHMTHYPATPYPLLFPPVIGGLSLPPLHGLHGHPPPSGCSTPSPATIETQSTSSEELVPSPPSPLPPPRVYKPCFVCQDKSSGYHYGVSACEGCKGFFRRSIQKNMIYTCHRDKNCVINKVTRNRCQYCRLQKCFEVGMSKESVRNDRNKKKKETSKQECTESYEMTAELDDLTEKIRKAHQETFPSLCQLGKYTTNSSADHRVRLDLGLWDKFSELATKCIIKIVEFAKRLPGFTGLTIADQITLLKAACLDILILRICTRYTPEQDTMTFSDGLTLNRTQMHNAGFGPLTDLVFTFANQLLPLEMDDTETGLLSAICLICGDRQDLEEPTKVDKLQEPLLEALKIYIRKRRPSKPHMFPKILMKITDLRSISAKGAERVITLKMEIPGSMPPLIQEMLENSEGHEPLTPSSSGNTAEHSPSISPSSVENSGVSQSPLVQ

In the case of `CC(=O)N1CCN(c2ccc(OC[C@H]3CO[C@](Cn4ccnc4)(c4ccc(Cl)cc4Cl)O3)cc2)CC1`, the outcome in assay [1], in assay [3], in assay [4], in assay [5], in assay [6] and in [11] was inactive. Also, the AC50 is 23.8 µM (active) in [2]; 31.9 µM (active) in assay [7]; 26.4 µM (active) in assay [8]; 25.2 µM (active) in [9]; 31.3 µM (active) in assay [10].

Take `Cc1oc2c(NC(=O)c3c(Cl)cccc3Cl)cccc2c1C(C)(C)O`: the outcome in assay [1], in assay [12], in assay [13], in [14], in assay [15] and in assay [7] was inactive. Besides, the result in [8], in assay [16] and in [11] was inactive. Also, the AC50 was 21.4 µM (active) in [2]; 3.28 µM (active) in assay [3]; 0.204 µM (active) in assay [4]; 13 µM (active) in assay [5]; 23.6 µM (active) in [6]; 21.8 µM (active) in assay [9].

On to `CCCC(=O)OCCC(C)C`, for which the outcome in assay [1], in assay [12], in [13], in assay [2], in assay [15] and in [5] was inactive. Besides, the outcome in assay [6], in assay [7], in assay [8], in assay [9] and in assay [11] was inactive.

`Cc1cc(F)ccc1-c1cc(N2CC[C@@H](O)[C@H]2CO)ncc1N(C)C(=O)C(C)(C)c1cc(C(F)(F)F)cc(C(F)(F)F)c1`: the concentration at half-maximal activity (AC50) in assay [1] is 12.8 µM (active); in [2], 5.65 µM (active); in [4], 1.14 µM (active); in assay [5], 10.9 µM (active); in assay [6], 14.6 µM (active); in [7] it was 10 µM (active). In addition, the AC50 in assay [8] was 6.91 µM (active); in assay [9], 9.43 µM (active); in assay [10], 9.76 µM (active); in assay [16] it was 12.9 µM (active). In addition, the result in assay [3], in assay [14] and in [11] was inactive.

One may read the AC50 as the midpoint of the concentration-response curve, whichever way the signal moves.
